# From PubChem BioAssay (NCI)
# The panel holds about 79,000 compounds, 15% with a hit somewhere; the sample as a whole holds those more often. A number with no mark means an inactive call. Rule as the data show it: active = growth inhibition above about 70%; inactive = the rest.
# Test: NCI Yeast Anticancer Drug Screen. Data for the mec2-1 strain (AID 157)
# Details: S. cerevisiae mec2-1 strain, at 50.0 µM, hits give high values
# Outline: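 Using mec2-1 yeast: add compound, measure growth, express inhibition versus vehicle-treated cultures.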
row,Structure (SMILES),growth inhibition [%]
1,NS(=O)(=O)c1ccc(NC(=O)c2cccn3c(=O)c4ccccc4nc23)cc1,9.45
2,Cc1cc2ccccc2c[n+]1CC(=O)CC([O-])(C(F)(F)F)C(F)(F)F,3.25
3,Brc1ccc(-c2[nH]c3ccccc3c2N=Nc2ccccc2)cc1,-9.6
4,C1CCC2(CC1)CCCO2,6.2
5,CCOC(O)C(F)(F)F (configuration not stated),-0.7
6,CCOC(=O)c1ccnc(F)c1,-15.7
7,O=C(O)c1ccccc1/C=N\N(CCO)C1=NCCN1,13.1
8,OC(COc1ccc2ccccc2c1)COc1ccc2ccccc2c1,-22.1
9,O=C(CN1CCN(c2ccccc2)CC1)N1CCc2c([nH]c3ccccc23)C1c1cccnc1 (configuration not stated),-19.8
10,CCc1nc(N)nc(N)c1-c1ccc2nn(-c3ccccc3)[n+]([O-])c2c1,10.8
11,O=C(CCCO)c1nc2ccccc2s1,12.9
12,COc1ccc2c(c1OC)C(Cc1ccccc1)N1CCc3cc4c(cc3C1C2)OCO4 (configuration not stated),59
13,CC(c1ccccc1)C1OCCO1 (configuration not stated),-27.4
14,O=C1c2ccccc2-c2cccc3ccc(-c4ccccc4)c1c23,1.9
15,O=[N+]([O-])c1ccc(NC(CO)C(O)C(O)C(O)CO)c([N+](=O)[O-])c1 (configuration not stated),-4.85
16,CC(=O)Nc1ccc(S(=O)(=O)N=S(C)C)cc1,-9.05
17,CNC(=O)C(C)Oc1ccc(OCC2CCCCC2)cc1 (configuration not stated),-44.2
18,Cc1cccc(Cl)c1NC(=O)C(Cl)Cl,9.75
19,COc1cc(/C=C/C=C(C(=O)O)C(=O)O)cc(OC)c1OC,-1.2
20,COC(=O)C1Cc2cc3c(cc2C1=O)CCC3 (configuration not stated),-12.8
21,CCOC(=O)Nc1ccc(C2OCCS2)cc1 (configuration not stated),-21.6
22,CC[C@@H]1CN(C)[C@H]2Cc3c([nH]c4ccccc34)C(=O)C[C@H]1C2C(=O)OC (some centres not stated),-14.5

# Test: NCI Yeast Anticancer Drug Screen. Data for the sgs1 mgt1 strain (AID 161);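 also: 0% = growth of cultures given vehicle only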
# Details: S. cerevisiae sgs1 mgt1 strain, at 50.0 µM, hits give high values
# Outline: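 Growth of a repair-deficient yeast mutant was monitored after compound treatment and expressed as inhibition relative to vehicle-treated cultures.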
row,Structure (SMILES),growth inhibition [%]
1,CC(=O)Nc1cccc2ccc([N+](=O)[O-])cc12,-3.8
2,NC(=S)N/N=C/c1cc([N+](=O)[O-])ccc1O,25.9
3,Brc1ncccn1,0.65
4,Cc1ccc(C)c(CNC(=O)NC(C)(C)C)c1,-6.65
5,CCCCCCCCCCCCCCCCCC[N+](C)(C)Cc1c(Cl)c(Cl)c(Cl)c(Cl)c1Cl,20.4
6,CC1C2CC(C/C2=N/O)C1(C)C (configuration not stated),36.5
7,CC1(C(Cl)Cl)C=CC(=O)c2ccccc21 (configuration not stated),21.4
8,Nc1ncnc2nc(N=Nc3ccc(S(=O)(=O)O)cc3)[nH]c12,-1.2
9,Cc1ccc(C(C)(O)C2CC2)cc1 (configuration not stated),-18.4
10,Cc1ccc(S(=O)(=O)OCC23CCC(CC2)CC3)cc1,-26.2
11,O=C(O)C(Cc1ccccc1)NS(=O)(=O)Cc1ccccc1 (configuration not stated),-4.5
12,OCCCNc1ncnc2[nH]ncc12,11.6
13,O=C(SCc1ccccc1)N(c1ccccc1)c1ccccc1,0
14,CCCOC(=O)c1cccnc1C(=O)OCCC,1.5
15,CCOC(=O)Cn1/c(=N/N=C(\C)c2ccc([N+](=O)[O-])o2)sc2cc(Cl)ccc21,4.8
16,O=C(Nc1ccc(Cl)cc1)Nc1nnc(-c2cccc(-c3nnc(NC(=O)Nc4ccc(Cl)cc4)o3)c2)o1,36.4
17,CC(C)(C)CC(C)(C)N(CSc1ccc2ccccc2c1)CSc1ccc2ccccc2c1,21.1
18,C#CC(C)(CC)OC(C)=O (configuration not stated),7.6
19,NS(=O)(=O)c1ccc(NC(=O)c2cccn3c(=O)c4ccccc4nc23)cc1,-7.6
20,Cc1cc2ccccc2c[n+]1CC(=O)CC([O-])(C(F)(F)F)C(F)(F)F,-5.65

row,Structure (SMILES),growth inhibition [%]
1,Brc1ccc(-c2[nH]c3ccccc3c2N=Nc2ccccc2)cc1,6.45
2,C1CCC2(CC1)CCCO2,-0.9
3,CCOC(O)C(F)(F)F (configuration not stated),10.6
4,CCOC(=O)c1ccnc(F)c1,-6.15
5,O=C(O)c1ccccc1/C=N\N(CCO)C1=NCCN1,13.9
6,OC(COc1ccc2ccccc2c1)COc1ccc2ccccc2c1,-7.85
7,O=C(CN1CCN(c2ccccc2)CC1)N1CCc2c([nH]c3ccccc23)C1c1cccnc1 (configuration not stated),-19.6
8,CCc1nc(N)nc(N)c1-c1ccc2nn(-c3ccccc3)[n+]([O-])c2c1,20
9,O=C(CCCO)c1nc2ccccc2s1,2.8
10,COc1ccc2c(c1OC)C(Cc1ccccc1)N1CCc3cc4c(cc3C1C2)OCO4 (configuration not stated),48
11,CC(c1ccccc1)C1OCCO1 (configuration not stated),-15.8
12,O=C1c2ccccc2-c2cccc3ccc(-c4ccccc4)c1c23,-10.2
13,O=[N+]([O-])c1ccc(NC(CO)C(O)C(O)C(O)CO)c([N+](=O)[O-])c1 (configuration not stated),-0.85
14,CC(=O)Nc1ccc(S(=O)(=O)N=S(C)C)cc1,-24.9
15,CNC(=O)C(C)Oc1ccc(OCC2CCCCC2)cc1 (configuration not stated),-14.4
16,Cc1cccc(Cl)c1NC(=O)C(Cl)Cl,8
17,COc1cc(/C=C/C=C(C(=O)O)C(=O)O)cc(OC)c1OC,-14.7
18,COC(=O)C1Cc2cc3c(cc2C1=O)CCC3 (configuration not stated),-2.8
19,CCOC(=O)Nc1ccc(C2OCCS2)cc1 (configuration not stated),9.45
20,CC[C@@H]1CN(C)[C@H]2Cc3c([nH]c4ccccc34)C(=O)C[C@H]1C2C(=O)OC (some centres not stated),-19.6
